This is one part of a sample in which hits are shown more often than they occur.
VACV mCherry inh – qHTS for Stage-Specific Inhibitors of Vaccinia Orthopoxvirus: mCherry Reporter Primary qHTS | AID 720579, 2013 | Potency, µM (top dose mostly 36.5 µM), most hits filed as inhibitors | 0.63% of 310,000 active | Vaccinia virus mCherry reporter infection, fluorescence; calls by dose curve; tested in A549 cells; note: nearly all actives have a fitted effect of over 35% in size
Shiga toxin inh – A qHTS for Small Molecule Inhibitors of Shiga Toxin; Vero cells, Shiga toxin protein synthesis inhibition reporter; inhibition, % at 38.7 µM; 9.2% of 290,000 active; AID 2315, 2010; in the data active = inhibition mostly above about 28%, no sharp cut-off; inactive = mostly below about 43%
Vaccinia Venus – qHTS for Stage-Specific Inhibitors of Vaccinia Orthopoxvirus: Venus Reporter Primary qHTS; Vaccinia virus Venus reporter expression, fluorescence; Potency, µM (titrated, usually from 36.5 µM), actives largely listed as inhibitors; AID 720580, 2013; 0.46% of 330,000 active; calls by dose curve; tested in A549 cells; note: nearly all actives have a fitted effect of over 30% in size
MARV entry inh – qHTS for inhibitors of binding or entry into cells for Marburg Virus; AID 540276, 2011; 1.8% of 300,000 active; Marburg virus pseudotyped entry inhibition, cell reporter; Potency, µM (doses to about 37.8 µM), hits mostly inhibitors; calls by dose curve; tested in HEK293 cells
Lassa entry inh – qHTS for Inhibitors of binding or entry into cells for Lassa Virus | Potency, µM (series often up to 37.9 µM), most hits filed as inhibitors | Lassa virus pseudotype entry inhibition, cell reporter | 1.2% of 300,000 active; calls by dose curve; tested in HEK293 cells; note: nearly all actives have a fitted effect of over 50% in size
CHX counter – Cycloheximide Counterscreen for Small Molecule Inhibitors of Shiga Toxin; cell reporter, cycloheximide protein synthesis inhibition counterscreen; AID 2314, 2010; 12% of 300,000 active; max response, %; in the data active = max response mostly above about 13%, no sharp cut-off; inactive = mostly below about 14%; note: read at 38.3 µM for the half of the compounds with a filed dose
Each line names hits and unclear results; the compound was inactive in the other large screens.

COc1ccc(/C=N/Nc2nc3ccccc3[nH]2)cc1OC	VACV mCherry inh inconclusive, Shiga toxin inh 73, MARV entry inh inconclusive, CHX counter 32
Cc1cc(C)c2c(CC(=O)N(Cc3ccc(Cl)cc3)Cc3ccco3)coc2c1	MARV entry inh inconclusive (no result: Shiga toxin inh, CHX counter)
CC(=O)NC(NC(=S)Nc1ccc(N=Nc2ccccc2C)cc1C)C(Cl)(Cl)Cl (stereo unspecified)	Shiga toxin inh 114, MARV entry inh inconclusive, CHX counter 29
Cc1cc2c(s1)c1cnn(Cc3ccccc3Cl)c(=O)c1n2C	none (no result: VACV mCherry inh, Vaccinia Venus, MARV entry inh, Lassa entry inh)
CCn1c2ccccc2c2cc(/C=N/n3cn[nH]c3=S)ccc21	MARV entry inh 10µM (no result: VACV mCherry inh, Vaccinia Venus)
O=[N+]([O-])c1cc(/C=N/N2CCN(C3c4ccccc4-c4ccccc43)CC2)ccc1Cl	none
Cc1ccc(NC(=O)COC(=O)Cc2csc(-c3ccc(Cl)cc3)n2)cc1C	Shiga toxin inh active, CHX counter 23
C/C(=N/Oc1nc(C)cc(C)n1)c1ccc(F)cc1	Lassa entry inh inconclusive, CHX counter 21 (no result: VACV mCherry inh)
COc1cccc(-c2noc(C(C)n3nc(C)c([N+](=O)[O-])c3C)n2)c1 (stereo unspecified)	MARV entry inh inconclusive, Lassa entry inh inconclusive, CHX counter 18
COc1ccc(CCN2C(=O)c3ccccc3NC2c2cc(Cl)c(O)c(OC)c2)cc1 (stereo unspecified)	VACV mCherry inh inconclusive, MARV entry inh inconclusive, Lassa entry inh 5.62µM
CCOC(=O)C=C1CCN(c2ncc(C(F)(F)F)cc2Cl)CC1	none (no result: VACV mCherry inh, Vaccinia Venus)
Cc1ccc2nc(N(CCN(C)C)C(=O)c3ccc4ccccc4c3)sc2c1	none
Cc1ncc([N+](=O)[O-])n1CC(=O)Nc1cc(Cl)ccc1Cl	none (no result: VACV mCherry inh, Vaccinia Venus, MARV entry inh, Lassa entry inh)
OC(CNc1nc2ccccc2s1)c1ccccc1 (stereo unspecified)	Lassa entry inh inconclusive
CC(=O)c1cccc(NC(=O)c2ccc3c(c2)N(Cc2ccc(C)cc2)CCS3)c1	Lassa entry inh inconclusive (no result: Shiga toxin inh, CHX counter)
O=C(NCc1ccc2c(c1)OCO2)Nc1cccc(Cl)c1	Shiga toxin inh 57.5, CHX counter 41.0 (no result: VACV mCherry inh, Vaccinia Venus, MARV entry inh, Lassa entry inh)
COc1cccc2c1C1(CCCCC1)CC2NC(=O)C(F)(F)F (stereo unspecified)	none (no result: VACV mCherry inh, Shiga toxin inh, Vaccinia Venus, Lassa entry inh, CHX counter)
Cc1c(OCC(=O)C(C)(C)C)ccc2c3c(c(=O)oc12)CCCC3	none (no result: VACV mCherry inh, Shiga toxin inh, Vaccinia Venus, MARV entry inh, Lassa entry inh)
COc1cc(OC)c(S(=O)(=O)Nc2ccccc2NC(=O)CN2CCOCC2)cc1NC(C)=O	none (no result: VACV mCherry inh, Vaccinia Venus, MARV entry inh, Lassa entry inh)
CC(=O)c1ccc(NC(=O)CCc2nnc3ccc(N4CCC5(CC4)OCCO5)nn23)cc1	Shiga toxin inh 82, MARV entry inh inconclusive, CHX counter 47
COc1cccc(/C=C2\CCC(C3CCCC3)C2=O)c1 (stereo unspecified)	Shiga toxin inh 84, CHX counter 51
COc1ccc(CC(=S)NCCc2ccccc2)cc1	CHX counter 14.3 (no result: VACV mCherry inh, Shiga toxin inh, Vaccinia Venus, MARV entry inh, Lassa entry inh)
CNC(=S)Nc1cccc([N+](=O)[O-])c1	none
COc1cccc2c(=O)n(CC(=O)Nc3ccc(F)cc3)ccc12	none (no result: MARV entry inh, Lassa entry inh)
COC(=O)c1sccc1-c1ccc(C(=O)Nc2cccnc2)o1	Shiga toxin inh 127, MARV entry inh inconclusive, CHX counter 39 (no result: VACV mCherry inh, Vaccinia Venus)
COc1ccccc1NC(=O)c1ccc(CSc2ncccn2)cc1	Shiga toxin inh 55, CHX counter 14 (no result: VACV mCherry inh, Vaccinia Venus, MARV entry inh, Lassa entry inh)
CCOC(=O)Cn1c(=NC(=O)c2cccs2)sc2cc(C(=O)OC)ccc21	Shiga toxin inh 72, MARV entry inh inconclusive, Lassa entry inh inconclusive, CHX counter 44
O=C(/C=C/c1ccc(Cl)cc1Cl)c1ccc[nH]1	Shiga toxin inh 74.6, CHX counter 33.7 (no result: VACV mCherry inh, Vaccinia Venus, MARV entry inh, Lassa entry inh)
COc1cccc(C(=O)Nc2ccc(N3CCN(Cc4ccccc4)CC3)cc2)c1	Shiga toxin inh 43, MARV entry inh inconclusive
Cc1ccc(S(=O)(=O)c2nnn(CC(=O)Nc3ccccc3C)c2N)cc1C	none (no result: Shiga toxin inh, CHX counter)
COc1ccc(C2=NS(=O)(=O)N(C)C(C(=O)NC3CCCC3)=C2)cc1OC	none (no result: MARV entry inh, Lassa entry inh)
Cc1cc(C)c2nc(NNC(=O)c3ccc(S(=O)(=O)N4CC(C)CC(C)C4)cc3)sc2c1 (stereo unspecified)	VACV mCherry inh inconclusive, Vaccinia Venus inconclusive, MARV entry inh 15µM, Lassa entry inh inconclusive
COC(=O)c1ccc(Cl)cc1NC(=O)N(Cc1ccc(C)o1)C1CCN(C(C)=O)CC1	none (no result: Shiga toxin inh, MARV entry inh, CHX counter)
CCc1cccc2c(C(=O)COC(=O)/C=C/c3ccccc3OC)c[nH]c12	none
O=c1oc2c(O)c(O)cc3c(=O)oc4c(O)c(O)cc1c4c23	MARV entry inh 4.1µM, Lassa entry inh inconclusive
CC[C@H](C)[C@H](NC(=O)[C@H](CCC(=O)O)NC(=O)[C@H](C)NC(=O)[C@@H](NC(=O)[C@H](Cc1cnc[nH]1)NC(=O)[C@@H](NC(=O)[C@H](CCC(=O)O)NC(=O)[C@H](C)NC(=O)[C@@H](NC(=O)[C@H](CC(C)C)NC(=O)[C@H](Cc1cnc[nH]1)NC(=O)[C@H](Cc1cnc[nH]1)NC(=O)[C@H](CC(C)C)NC(=O)[C@H](Cc1c[nH]c2ccccc12)NC(=O)[C@H](Cc1ccccc1)NC(=O)[C@H](CCCNC(=N)N)NC(=O)[C@H](CCCNC(=N)N)NC(=O)[C@H](CCCNC(=N)N)NC(=O)[C@H](CC(C)C)NC(=O)[C@H](CC(=O)O)NC(=O)[C@H](CCC(N)=O)NC(=O)[C@@H](NC(=O)[C@H](CO)NC(=O)[C@H](CCCCN)NC(=O)CNC(=O)[C@H](CCCCN)NC(=O)[C@H](CC(=O)O)NC(=O)[C@H](Cc1cnc[nH]1)NC(=O)[C@H](CC(C)C)NC(=O)[C@H](CC(C)C)NC(=O)[C@H](CCC(N)=O)NC(=O)[C@@H](NC(=O)[C@H](CCC(=O)O)NC(=O)[C@H](CO)NC(=O)[C@@H](NC(=O)[C@H](C)N)C(C)C)[C@@H](C)CC)[C@@H](C)CC)[C@@H](C)CC)[C@@H](C)CC)[C@@H](C)O)C(=O)O	none (no result: VACV mCherry inh, Vaccinia Venus, MARV entry inh, Lassa entry inh)
Cc1ccc(C(=O)COc2nc(C)nc3ccccc23)cc1	Shiga toxin inh 80, CHX counter 24
O=C1C(=O)N(CCN2CCOCC2)C(c2ccncc2)/C1=C(/O)c1ccc2c(c1)OCO2 (stereo unspecified)	none
COc1cc(C)c(CN2CCOc3ccc(C(O)c4cccnc4)cc3C2)cc1C (stereo unspecified)	none (no result: Shiga toxin inh, MARV entry inh, Lassa entry inh, CHX counter)
CCN1CCc2c(sc(NC(=S)NC(=O)c3ccco3)c2C(N)=O)C1	CHX counter 14
Cc1ccccc1OCC(=O)Nc1cccc(C(=O)O)c1	MARV entry inh inconclusive, Lassa entry inh 0.89µM, CHX counter 26
COC(=O)Cc1ccc(NC(=O)c2cccs2)cc1	Shiga toxin inh 82, Vaccinia Venus inconclusive, CHX counter 49
CC(C)c1ccc(N2CC(C)(C)C2=O)cc1	Shiga toxin inh 74, CHX counter 29
COc1ccc(C(Nc2ccccn2)c2c(NC(=O)c3ccco3)sc(C)c2C)cc1OC (stereo unspecified)	CHX counter 22 (no result: VACV mCherry inh, Vaccinia Venus)
Cc1ccc(Nc2nc(N3CCOCC3)nc(N3CCOCC3)n2)cc1	MARV entry inh 1.2µM, CHX counter 14
C/C(=N\Nc1ccc(F)cc1)c1ccncc1	CHX counter 24
O=C(NC1CCCCC1)N1CCCc2ccccc21	none (no result: VACV mCherry inh)
O=C(c1cn(CC2CCCCC2)nn1)N1CCN(c2ccc(F)cc2)CC1	Shiga toxin inh 49, CHX counter 30 (no result: VACV mCherry inh, Vaccinia Venus, MARV entry inh, Lassa entry inh)
